# Laboratory results: the supplement of paper PMC10338343
# ± gives the standard deviation.
# System: MILI (PIWIL2) piRISC loaded with piRNA #1 (26 nt)
# Experiment: pre-steady-state target cleavage rate (min^-1); guide: piRNA #1 5'p-UGAGGUAGUAGGUUGUAUAGUAUCCA; MIWI and MILI are mouse PIWI proteins and EfPiwi is from a freshwater sponge; tags in brackets are library labels; higher = faster piRNA-guided slicing of the target
# Details: auxiliary factor: 500 nM mouse GTSF1
# Summary of the method: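 For Cleave-'n-Seq, a transcribed, DNA-blocked target RNA library […] met 1 nM active affinity-purified piRISC with one synthetic guide at 33 °C for 0–8 or 0–960 min in HEPES–potassium acetate buffer, with or without 500 nM GTSF1 partner protein. Uncleaved targets were sequenced and normalised to depth and weakly complementary targets, with three trials pooled and k3 capped at 0.0001 min^-1. A burst-and-steady-state fit supplied the pre-steady-state cleavage rate.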
# 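Also: 1 nM active piRISC with 0.1 nM target library at 33 °C single turnover.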
row,Sequence,pre-steady-state target cleavage rate
1,GGAGUGGAUACUAUUGUACCUACUACCUCA,0.115 ± 0.0083
2,GGAGACCAUACUAUACAAGCUACUAGCUCA,0.0756 ± 0.022
3,GGAGACCAUACAAUACAACCAACUACCUCA,0.00736 ± 0.0032
4,GGAGACCAUAGUAUACAACCUUCUACCUCA,0.0111 ± 0.0041
5,GGAGACCUAACUAUACAACCUACAACCUCA,0.108 ± 0.026
6,GGAGACCUAUGUAUAGUACCUACUACCUCA,0.013 ± 0.0027
7,GGAGACCUAUGAAUACAACCUACUACCUGA,0.00268 ± 0.0026
8,GGAGUGGAAACUAUACAACCUACAACCUCA,0.0962 ± 0.023
9,GGAGACCUUACUUUUCAACCUACUACCUCA,0.0874 ± 0.01
10,GGAGACCUAUGAAUACAACCUACUGCCUCA,0.0052 ± 0.0029
11,GGAGACCUAUCUAUACAUCCUUCUACCUCA,0.0137 ± 0.0039
12,GGAGACCUAUGAUUACAACCUCACUACCUCA,0.00291 ± 0.0027
13,GGAGACCUAUCUAUACAACCUACUACCAUCA,0.123 ± 0.016
14,GGAGACCUAUCUAUAGAACCUACUACCUGA,0.00618 ± 0.0029
15,GGAGACCUAUGAUAUGUUCCUACAAGCUCA,< 0.0001
16,GGAGUGGAUACAAUACAACCUACUACCACA,0.111 ± 0.0093
17,GGAGACCUUACUUUAGAACCUACUACCUCA,0.13 ± 0.01
18,GGAGACCUUACAAUAGAACCUACUACCUCA,0.0823 ± 0.01
19,GGAGACCUAACAAUACUACCUACUACCUCA,0.0399 ± 0.013
20,GGAGAGGAUACUAUACGACCUACUACCUCA,0.121 ± 0.0093

row,Sequence,pre-steady-state target cleavage rate
1,GGAGACCUAUGAUAACAUCCUACUAGCUCA,0.00409 ± 0.0032
2,GGAGACCUAUGAUAUGUACCUACUACCCA,< 0.0001
3,GGAGACCUAUGAUAUGUUCCUACUCCUCA,< 0.0001
4,GGAGACCUAACAAUACAAGCUACUACCUCA,0.22 ± 0.029
5,GGAGAGGAUACUAUACAACCUUCUACCUCA,0.0114 ± 0.0024
6,GGAGACCUAUCUAUAGAACCUACUACCACA,0.0472 ± 0.0098
7,GGAGACCUAUCUAUACUAGCUACUACCUCA,0.0865 ± 0.011
8,GGAGUGGAUUCUAUACAACCUACUUCCUCA,0.00383 ± 0.0021
9,GGAGACCUAUGUAUACAACCUUCAACCUCA,0.00276 ± 0.0024
10,GGAGACCAUACAAUACAACCUACUACCACA,0.177 ± 0.022
11,GGAGACCUAACUUUACAACCUACUACCACA,0.109 ± 0.024
12,GGAGACCUAUGAUUACUACCUACUAGCUCA,0.0036 ± 0.0032
13,GGAGACCUAUCUAUACAACCUAAUACCUCA,0.0234 ± 0.0057
14,GGAGACCUAUGAAUACAAGGUACUACCUCA,0.00378 ± 0.003
15,GGAGACCUAUGUAAACAACGUACUACCUCA,0.0029 ± 0.002
16,GGAGACCUAUCUAUACAACCUACAUACCUCA,0.113 ± 0.015
17,GGAGACCUAUCUAUACACCUACUACCUCA,0.00467 ± 0.0029
18,GGAGACCUUACUAUACAACGUACUACCACA,0.0216 ± 0.0046
19,GGAGACCUAUGAUAACAACCUACUACCUCC [g2:g16:cont:t1C],0.00493 ± 0.0021
20,GGAGACCUAUGUAUAGAACCUACUACCACA,0.0238 ± 0.0059
